Among the data in PubChem BioAssay (NCI) are growth values, retold here.

Some test systems named below: SK-MEL-2 melanoma; EKVX NSCLC; UO-31 renal; TK-10 renal; CAKI-1 renal; A498 renal; CCRF-CEM leukemia; MOLT-4 leukemia; SR leukemia; RPMI-8226 leukemia; OVCAR-8 ovarian; OVCAR-5 ovarian; OVCAR-4 ovarian; SK-OV-3 ovarian; IGROV1 ovarian; OVCAR-3 ovarian; HS 578T breast; NCI/ADR-RES ovarian; ACHN renal; SN12C renal.
Holding throughout (assay): NCI-60 one-dose screen, 48 h (100 = growth as untreated, 0 = no growth, -100 = all killed)
Conditions in all cases: 10 µM unless noted

About 83,000 compounds went through this panel and 20% of them were active in at least one assay; those are over-represented in the sample as a whole.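 The endpoint reported here, percent growth, reads 100 for growth as untreated, 0 for no net growth and -100 for all cells dead.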 Unmarked numbers belong to inactive results. Activity calls are given as the source filed them. How the source made its calls: active means growth percent below 10; inactive means the rest.

As to `COc1ccc(/C(C)=C(\c2ccc(Cl)cc2)c2ccc(OCCN(C)C)cc2)cc1F`, the growth in the assay on SK-MEL-2 melanoma was 105%; in the assay with EKVX NSCLC, 81.6%; in the assay on UO-31 renal, 54.7%; in the assay on TK-10 renal it was 59.1%; with CAKI-1 renal, 56.2%; in the assay with A498 renal, 98.5%. Also, the growth with CCRF-CEM leukemia was 40.2%; with MOLT-4 leukemia it was 39.5%; in the assay with SR leukemia, -32% (active); in the assay with RPMI-8226 leukemia, -29.2% (active); with OVCAR-8 ovarian, 65.5%; in the assay on OVCAR-5 ovarian, 78%. Moreover, the growth is 56.1% in the assay with OVCAR-4 ovarian; 92.9% in the assay on SK-OV-3 ovarian; 47.6% with IGROV1 ovarian; 64.7% in the assay on OVCAR-3 ovarian; 64.3% in the assay with HS 578T breast; 78.9% in the assay with NCI/ADR-RES ovarian.
As for `C=C1c2c(C)nn(-c3ccc(S(N)(=O)=O)cc3)c2N(C)C23CC1C1(C)c4c(C)nn(-c5ccc(S(N)(=O)=O)cc5)c4N(C)C(C)(CC12)C3` (centres undefined), the growth is 44.7% with SK-MEL-2 melanoma; 29.6% in the assay on EKVX NSCLC; 25.5% in the assay on UO-31 renal; 46.6% in the assay on TK-10 renal; 14.1% in the assay with ACHN renal; 40.7% in the assay on CAKI-1 renal. For the same compound, the growth is 75.3% in the assay on A498 renal; 18.7% with CCRF-CEM leukemia; -64% (active) in the assay on RPMI-8226 leukemia; 40.1% in the assay on OVCAR-8 ovarian; 64% in the assay with OVCAR-5 ovarian; 39.3% in the assay on OVCAR-4 ovarian. The growth in the assay with SK-OV-3 ovarian was 57.6%; with IGROV1 ovarian, 49.1%; in the assay with HS 578T breast, 54.3%; with NCI/ADR-RES ovarian, 79.2%.
With `Nc1c(C(=O)c2ccc(Cl)s2)sc2nc3c(cc12)CCCC3`, the growth in the assay with SK-MEL-2 melanoma is 105%; with SN12C renal, 94.4%; in the assay on UO-31 renal it was 81.2%; in the assay on TK-10 renal, 151%; with ACHN renal it was 112%; in the assay on CAKI-1 renal, 87%. Also, the growth with A498 renal is 72%; in the assay with CCRF-CEM leukemia, 99.9%; in the assay with MOLT-4 leukemia it was 99.5%; in the assay on SR leukemia it was 97.3%; in the assay with RPMI-8226 leukemia it was 90.9%; with OVCAR-8 ovarian, 105%. The growth is 137% with OVCAR-5 ovarian; 112% with OVCAR-4 ovarian; 90.8% in the assay with SK-OV-3 ovarian; 104% with IGROV1 ovarian; 106% in the assay with OVCAR-3 ovarian; 111% with HS 578T breast. Moreover, the growth in the assay on NCI/ADR-RES ovarian is 101%.
As for `CN1CCC(=C2c3ccccc3C=Cc3ccccc32)CC1`, the growth with SK-MEL-2 melanoma is 105%; with EKVX NSCLC it was 91.9%; in the assay on UO-31 renal it was 67%; in the assay on TK-10 renal, 112%; with ACHN renal, 84.4%; in the assay with CAKI-1 renal, 95.5%. Moreover, the growth in the assay on A498 renal was 99.2%; in the assay on CCRF-CEM leukemia, 53.1%; in the assay on MOLT-4 leukemia, 72.6%; in the assay with RPMI-8226 leukemia, 72.7%; with OVCAR-8 ovarian, 85.4%; in the assay with OVCAR-5 ovarian, 108%. Further, the growth in the assay with OVCAR-4 ovarian is 72.9%; in the assay on SK-OV-3 ovarian, 97.6%; with IGROV1 ovarian, 72.7%; with OVCAR-3 ovarian it was 104%; in the assay on NCI/ADR-RES ovarian, 75.6%.
As to `COc1cc2c(cc1OC)-c1ccc3cc4c(cc3c1N(CCCN(C)C)C2)OCO4`, the growth was 45.4% with SK-MEL-2 melanoma; 60% with EKVX NSCLC; 38.7% with UO-31 renal; 46.6% with TK-10 renal; 8.3% (active) in the assay on A498 renal; 20.5% with CCRF-CEM leukemia. The growth with MOLT-4 leukemia was 8.66% (active); in the assay on RPMI-8226 leukemia, 17.1%; with OVCAR-8 ovarian it was 27.5%; with OVCAR-5 ovarian it was 60%; in the assay with OVCAR-4 ovarian it was 52.4%; in the assay with SK-OV-3 ovarian, 55.3%. In addition, the growth in the assay on IGROV1 ovarian is 21.7%; in the assay with OVCAR-3 ovarian, 48%; with NCI/ADR-RES ovarian, 65.4%.
In the case of `Cc1nc(-c2ccccc2)cc2c(O)c(C(=O)N/N=C/c3ccc(N(C)C)cc3)[nH]c(=O)c12`, the growth in the assay with SK-MEL-2 melanoma was 99.7%; in the assay with EKVX NSCLC it was 82.5%; in the assay on UO-31 renal, 84.2%; in the assay with TK-10 renal it was 88.8%; in the assay with ACHN renal, 67.5%; with CAKI-1 renal it was 99.4%. For the same compound, the growth is 93.9% with A498 renal; 96.7% in the assay on CCRF-CEM leukemia; 22.9% in the assay on MOLT-4 leukemia; -11.6% (active) in the assay on RPMI-8226 leukemia; 67.3% in the assay with OVCAR-8 ovarian; 85.4% in the assay on OVCAR-5 ovarian. Further, the growth was 26.6% in the assay on OVCAR-4 ovarian; 105% with SK-OV-3 ovarian; 49.8% with IGROV1 ovarian; 71% in the assay with OVCAR-3 ovarian; 73.2% in the assay with HS 578T breast; 66.9% with NCI/ADR-RES ovarian.
For the compound `CO[C@H]1/C=C/O[C@@]2(C)Oc3c(C)c(O)c4c(c3C2=O)C(=O)C(/C=N/N(c2ccccc2)c2ccccc2)=C(NC(=O)/C(C)=C\C=C\[C@H](C)[C@H](O)[C@@H](C)[C@@H](O)[C@@H](C)[C@H](OC(C)=O)[C@@H]1C)C4=O`, the growth with SK-MEL-2 melanoma was -60.8% (active); in the assay with SN12C renal, -49.2% (active); in the assay on UO-31 renal, -19.3% (active); in the assay on TK-10 renal, -1.72% (active); in the assay on ACHN renal, -33% (active); in the assay on CAKI-1 renal, -4.42% (active). Also, the growth in the assay with A498 renal is -5.29% (active); with CCRF-CEM leukemia it was 1.62% (active); in the assay on MOLT-4 leukemia it was 3.36% (active); in the assay on SR leukemia it was -13% (active); in the assay on RPMI-8226 leukemia, -19.1% (active); in the assay on OVCAR-8 ovarian it was 7.09% (active). Besides, the growth was -43.7% (active) in the assay on OVCAR-5 ovarian; 9.98% (active) with OVCAR-4 ovarian; 12.2% in the assay on SK-OV-3 ovarian; -16.3% (active) in the assay with IGROV1 ovarian; -83% (active) in the assay on OVCAR-3 ovarian; -0.488% (active) in the assay on HS 578T breast. The growth in the assay on NCI/ADR-RES ovarian was 6.55% (active).
Turning to `COc1cc(C2CC(c3ccc(Nc4nc(Nc5ccc(F)cc5)nc(Nc5ccc(Cl)cc5)n4)cc3)=NN2C(C)=O)cc(OC)c1OC` (centres undefined), the growth in the assay on SK-MEL-2 melanoma is 66%; in the assay with EKVX NSCLC it was 202%; in the assay on UO-31 renal, 53.6%; in the assay with TK-10 renal it was 60.7%; in the assay on ACHN renal it was 77.5%; with A498 renal it was 78.4%. Moreover, the growth is 27.6% with CCRF-CEM leukemia; 4.27% (active) in the assay with MOLT-4 leukemia; 45.3% in the assay with SR leukemia; 19.1% in the assay on RPMI-8226 leukemia; 62.5% in the assay on OVCAR-8 ovarian; 83.5% in the assay with OVCAR-5 ovarian. In addition, the growth in the assay with OVCAR-4 ovarian was 77.6%; with SK-OV-3 ovarian, 92.8%; in the assay with OVCAR-3 ovarian, 82.7%; in the assay on HS 578T breast, 75.7%; in the assay on NCI/ADR-RES ovarian, 69.8%.
